For 84 sequences, sensor-assay potency score (higher = more potent) results are on record in the OligoGym collection.

Some targets named below: C20orf112; C1orf84; C1orf64; C20orf54; C1orf61; C2orf82; C4orf27; C5AR1; C4orf45; C3orf64; C6orf105; C6orf223; C6orf48; C6orf203; C6orf58.
Test in all cases: pooled miR-30 sensor sort-seq; sequence = guide strand
Common to all, as to details: shRNA
Further: reference of the scale not given here.

Take TTGTCTCGCTCTCACAGGCAGC: the sensor-assay potency score (higher = more potent) in the assay with C20orf112 is -1.65. As for TCATCAAACAAGATCTCCCCTG, the sensor-assay potency score (higher = more potent) in the assay with C1orf84 was -0.444. TTCATCTGCAGAGCGCAGCAGG gave a sensor-assay potency score (higher = more potent) in the assay with C20orf112 of -0.526. As to TTGACTGTGGAGGTTCTGCGGG, the sensor-assay potency score (higher = more potent) in the assay with C20orf112 was -0.683.

Sequence TTCAGTGAGTCCTTGACTGTTC showed a sensor-assay potency score (higher = more potent) in the assay with C1orf64 of 0.426. The same measure, in the same setting: as for TGTAAGTCTTCATTGGTGGGGT, the figure is 0.329.

Sequence TCCAACTCAATGACAAACCGAT displayed a sensor-assay potency score (higher = more potent) with C1orf84 of -0.656. Sequence TATCGTTATCTGCTTGTCTTGT registered a sensor-assay potency score (higher = more potent) with C20orf54 of 0.0273. With TTTCATGCTGAGGTCCGTGGGC, in the assay with C20orf112, the sensor-assay potency score (higher = more potent) was -0.763. TTTGGTCTCCCAACTTAGCCAT returned a sensor-assay potency score (higher = more potent) with C1orf61 of -0.53. ATCTCAGTGACATTGACGCAGG: in the assay with C20orf54, the sensor-assay potency score (higher = more potent) was -1.25. Regarding TTCCCCACAGAACACGATGTAA, in the assay with C1orf64, the sensor-assay potency score (higher = more potent) was -1.15.

In the case of TAGATCTCTAGACGCATCCGCT, the sensor-assay potency score (higher = more potent) with C20orf112 stood at 0.0864. For the sequence TTAACAGGAACACCTGCCCAGC, in the assay with C1orf84, the sensor-assay potency score (higher = more potent) is -1.3.

In the assay with C1orf64, AAGTTGAAGACCTCACAGGCGC yielded a sensor-assay potency score (higher = more potent) of -0.73.

With TTGCAGAAGTCCGCGGACGAGA, the sensor-assay potency score (higher = more potent) with C20orf54 was -1.3. As for ATGTAAGTCTTCATTGGTGGGG, in the assay with C1orf64, the sensor-assay potency score (higher = more potent) is -0.782.

As to TAGTTACATAGATCTCAGGCTG, the sensor-assay potency score (higher = more potent) with C1orf84 was -0.122. As to ATTGTCCTCATGGTCATCGTGG, in the assay with C20orf112, the sensor-assay potency score (higher = more potent) was -0.617. Same read-out and setting: the value for TTCATCTTGTCATTGTCCTCAT was 0.226. TTTCAGTGAGTCCTTGACTGTT returned a sensor-assay potency score (higher = more potent) with C1orf64 of -0.901. TTACTCTCCAACTAGTGGGCTT returned a sensor-assay potency score (higher = more potent) in the assay with C20orf54 of -0.23. Sequence TTTCATTAACAGGAACACCTGC yielded a sensor-assay potency score (higher = more potent) with C1orf84 of 0.405.

In the assay with C1orf84, TTACATAGATCTCAGGCTGGAA displayed a sensor-assay potency score (higher = more potent) of -0.261.

In the assay with C1orf84, TTGGTGCAGATGACTGAGGAAC showed a sensor-assay potency score (higher = more potent) of -1.39.

ATTGGTGGGGTGACAAGCCCTC: in the assay with C1orf64, the sensor-assay potency score (higher = more potent) was -0.204. Still for that read-out and setting: as for TTAGCCTCGGGAACCTCCTGGG, the figure is -0.502; as for TTGAAGACCTCACAGGCGCAGC, -1.07. Consider ATTAACAGGAACACCTGCCCAG, for which the sensor-assay potency score (higher = more potent) in the assay with C1orf84 was found to be 0.146. Turning to TAAGTCTTCATTGGTGGGGTGA, in the assay with C1orf64, the sensor-assay potency score (higher = more potent) is -0.373.

In the assay with C20orf112, TTTCTTGTCTCGCTCTCACAGG yielded a sensor-assay potency score (higher = more potent) of -0.96.

Take ATCGTCGTCATCATCTGCCGTC: the sensor-assay potency score (higher = more potent) with C20orf112 is -0.187. For ATCGTCTGTGAGCACCGCAGGG, the sensor-assay potency score (higher = more potent) with C2orf82 was -1.34.

For the sequence TATAATGATTTTCTACTTCTTT, in the assay with C4orf27, the sensor-assay potency score (higher = more potent) is -0.484. TAGAAGTTTTATCCACAGGGGT displayed a sensor-assay potency score (higher = more potent) with C5AR1 of -0.173. TAATCCTTTATGTAGTCTGGAC gave a sensor-assay potency score (higher = more potent) with C4orf45 of -0.844. In the assay with C4orf27, TTATACAATTTTTCTTTGCTTC showed a sensor-assay potency score (higher = more potent) of -0.21. Sequence TTAGCATCTTCTATAGGTCTGA displayed a sensor-assay potency score (higher = more potent) with C3orf64 of 0.396. In the case of TTTTTCTAACGCCAGATGCTGT, the sensor-assay potency score (higher = more potent) in the assay with C4orf45 is -0.936. In the assay with C5AR1, TTAGAAGTTTTATCCACAGGGG returned a sensor-assay potency score (higher = more potent) of -0.274.

In the assay with C4orf27, TTCTTTTCGAAGGTCACTGGAG showed a sensor-assay potency score (higher = more potent) of -0.538. With TTAACTCACTTACAAGAGCTTA, in the assay with C5AR1, the sensor-assay potency score (higher = more potent) was -0.512. In turn, TATTTCTCTAAGTTTTTTCGTC showed a sensor-assay potency score (higher = more potent) with C4orf27 of -0.0754.

TTTTGGTAGCTTCGGCAGCTTA: the sensor-assay potency score (higher = more potent) with C4orf45 is -1.74. Turning to TTATGTAGTCTGGACCTGTAAA, in the assay with C4orf45, the sensor-assay potency score (higher = more potent) was -1.37. Turning to TTAATCACAAATGCTCTCCATG, the sensor-assay potency score (higher = more potent) in the assay with C3orf64 was -0.629. For the sequence TTTCCTACCACAAACAGTGTTA, the sensor-assay potency score (higher = more potent) with C3orf64 was -0.00284.

For the sequence TATTTTGCTGGCAAGCTTCTAT, the sensor-assay potency score (higher = more potent) with C4orf45 was -0.0491. TATGTTCTCTTGACTTCTGTTT gave a sensor-assay potency score (higher = more potent) in the assay with C4orf27 of -0.298. On to TCTCTGATCAGTGTCCTCGAAA, for which the sensor-assay potency score (higher = more potent) with C4orf45 was -0.979. In the assay with C3orf64, TAAACAAGTTGGAACACTCTGG registered a sensor-assay potency score (higher = more potent) of 0.509. TTGAGTGTCTTGGTGGACCGCG displayed a sensor-assay potency score (higher = more potent) with C5AR1 of 0.0393. In the assay with C4orf27, TTATCTACTGGAACAACCAAGC had a sensor-assay potency score (higher = more potent) of -0.86. Same read-out and setting: as for TTAGTCTCTCCTCATCACTTGC, the figure is -0.932. TTCCTTTTTTGGTAGCTTCGGC displayed a sensor-assay potency score (higher = more potent) with C4orf45 of -0.246. As to TCTACTGGAACAACCAAGCCTG, the sensor-assay potency score (higher = more potent) with C4orf27 is -0.00895. TTCATCTTCACAGTTGTACAGT had a sensor-assay potency score (higher = more potent) with C3orf64 of 0.304.

TCTTCAGTCAACACGTTCCGGA came in with a sensor-assay potency score (higher = more potent) with C5AR1 of -0.631. As to TTATACTGTGGTATTCTCCAAC, in the assay with C4orf45, the sensor-assay potency score (higher = more potent) is -0.109. Sequence TTTATCTACTGGAACAACCAAG returned a sensor-assay potency score (higher = more potent) with C4orf27 of -0.789. In the assay with C5AR1, TACTCCTCCCGGACCACCCGGT gave a sensor-assay potency score (higher = more potent) of -0.108.

TATATGGACAAAGAGAGTCTTT registered a sensor-assay potency score (higher = more potent) with C3orf64 of -0.594.

As for TTCTCTTGAGGTCAGCATCTGT, in the assay with C4orf27, the sensor-assay potency score (higher = more potent) is -0.164.

Sequence TAATGGTCTGGAACTCAGGAGG had a sensor-assay potency score (higher = more potent) in the assay with C4orf27 of -0.721. With ATAAATATCTGAGATCTCCAGT, the sensor-assay potency score (higher = more potent) with C4orf45 is 0.467. Sequence TTAGGTGGTTTGGAAGCTCTTG gave a sensor-assay potency score (higher = more potent) with C4orf45 of -0.244. The sequence TAAGGTAACACCATCCCACGAA came in with a sensor-assay potency score (higher = more potent) in the assay with C5AR1 of 0.399. TTATATTTTGCTGGCAAGCTTC yielded a sensor-assay potency score (higher = more potent) with C4orf45 of -1.08. TAGAAGACTGTTCCAATCCTTT: the sensor-assay potency score (higher = more potent) with C3orf64 was -0.485.

Take TTCATCATTAGCAAACTGCACA: the sensor-assay potency score (higher = more potent) with C4orf27 is -0.513.

Regarding TAGGTGGTTTGGAAGCTCTTGG, the sensor-assay potency score (higher = more potent) in the assay with C4orf45 is -0.261.

Consider AAGTGTAACAAATCGTGAGCGT, for which, in the assay with C5AR1, the sensor-assay potency score (higher = more potent) was -0.136. On to TACATATTTTCCAACTTGCCAT, for which the sensor-assay potency score (higher = more potent) in the assay with C5AR1 is -0.462. Sequence TAATTGAGGAAAGTATACCAGC registered a sensor-assay potency score (higher = more potent) with C6orf105 of -0.629. In turn, TTGAGGACAGCTGAAGTCTTGC returned a sensor-assay potency score (higher = more potent) with C6orf223 of -0.761. For the sequence TAAGTTCTTAGGATATGCCCAG, the sensor-assay potency score (higher = more potent) in the assay with C6orf48 is -0.415. The sequence TATTTTAATAAAAATGTCCTAT gave a sensor-assay potency score (higher = more potent) with C6orf203 of -0.604. The sequence AAGTCTTGCCACTTCTTCTGGA returned a sensor-assay potency score (higher = more potent) with C6orf223 of -0.0269. Same read-out and setting: the value for TAATTTCTTCTCGCGCTCGGGG was -0.685. In turn, TGTCAGCAAATTCCATAGCAAG showed a sensor-assay potency score (higher = more potent) with C6orf48 of -1.37. TAGAGGAGAGCTCTGAGCCTGG registered a sensor-assay potency score (higher = more potent) with C6orf223 of -0.55. Take TAGAATAATAATCATATCTGTC: the sensor-assay potency score (higher = more potent) in the assay with C6orf58 is -0.538. As for AATTAGAGCGCATTAGCCGTGC, in the assay with C6orf223, the sensor-assay potency score (higher = more potent) was -0.806.

As for TAGATTTATCCACATTGTCAAG, the sensor-assay potency score (higher = more potent) with C6orf58 was -1.66.
